In PubChem BioAssay:
The source made the active and inactive calls.

Key:
[1] = test system: XIP peptide (Xip251-270) binding; experiment: small-molecule binders of XIP peptide, primary screen, biochemical, small-molecule microarray, fluorescence 635/667 nm, 0.1 µg/mL protein (AID 1182); details: fluorescent protein binding, 635 nm, higher = more signal, called active from +8 up or from −8 down
[2] = test system: XIP peptide (Xip251-270); experiment: small-molecule binders of XIP peptide, primary screen, biochemical, small-molecule microarray, fluorescence 635/667 nm, 0.5 µg/mL protein (AID 1183); details: small-molecule microarray binding, fluorescence 635 nm; higher = more signal
[3] = Plasmodium falciparum growth inhibition, primary screen, strain 3D7, DAPI fluorescence, 100 nL (AID 1184);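 also: parasites grown inside human red blood cells in medium with human serum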; details: P. falciparum 3D7 growth, 3 d, higher = more signal
[4] = biological target: Homeobox protein Hox-A13 (Mus musculus) (UniProt Q62424); experiment: inhibitors of HoxA13-DNA binding, primary screen, biochemical, fluorescence polarization, labeled oligonucleotide (AID 1185); details: 15 min, higher = more signal, called active from +8 up or from −8 down
Homeobox protein Hox-A13 (Mus musculus), sequence (Q62424 whole entry, looked up): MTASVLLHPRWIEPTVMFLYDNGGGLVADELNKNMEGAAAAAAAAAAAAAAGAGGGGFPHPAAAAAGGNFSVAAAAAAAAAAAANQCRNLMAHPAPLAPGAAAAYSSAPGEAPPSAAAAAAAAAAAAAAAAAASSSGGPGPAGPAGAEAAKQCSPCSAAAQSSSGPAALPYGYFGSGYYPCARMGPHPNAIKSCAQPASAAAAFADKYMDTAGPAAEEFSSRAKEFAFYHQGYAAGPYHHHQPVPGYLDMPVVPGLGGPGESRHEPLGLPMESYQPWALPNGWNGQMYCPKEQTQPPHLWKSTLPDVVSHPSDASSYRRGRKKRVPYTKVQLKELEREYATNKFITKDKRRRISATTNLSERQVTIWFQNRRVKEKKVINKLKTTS

| SMILES | composite z-score [1] | composite z-score [2] | z-score [3] | z-score [4] |
| --- | --- | --- | --- | --- |
| COC(=O)CC=C[C@@H](C)[C@@H](C=NO[C@@H]1O[C@H](COC(C)=O)[C@@H](OC(C)=O)[C@H](OC(C)=O)[C@H]1OC(C)=O)NS(=O)(=O)c1ccc(C)cc1 | -0.0076 (inactive) | 0.203 | -0.0818 | -5.17 (inactive) |
| C[C@@H](c1ccccc1)N1C(=O)[C@H]2[C@H]3[C@H](O)[C@H](O)CC(=O)[C@H]3CC[C@H]2C1=O | -0.286 (inactive) | 0.251 | 0.676 | 0.0632 (inactive) |
| CC(C)=NO[C@H](C)c1cn([C@H](CO)Cc2ccccc2)nn1 | -0.662 (inactive) | 0.0455 | 0.28 | 0.584 (inactive) |
| C=CC[C@@H]1C=C[C@H](ON=C(C)CCC(=O)OC[C@H]2O[C@H](c3ccccc3)C=C[C@@H]2Oc2ccc(OC)cc2)[C@@H](CO)O1 | 0.0195 (inactive) | 0.595 | 0.298 | -5.41 (inactive) |
| CO[C@H]1COC(=O)CC=C[C@@H](C)[C@H](NS(=O)(=O)c2ccc(C)cc2)COC(=O)CCC[C@@H]1C | 0.0922 (inactive) | 0.231 | 1.19 | -0.499 (inactive) |
| COC(=O)[C@@H]1CC[C@H](C)[C@@H](c2ccc(C)cc2)N1C(=O)c1ccc(C=NO[C@@H]2O[C@H](COC(C)=O)[C@@H](OC(C)=O)[C@H](OC(C)=O)[C@H]2OC(C)=O)cc1 | -0.279 (inactive) | 0.649 | -1.4 | 0.102 (inactive) |
| CO[C@@H]1COC(=O)[C@H](CCSC)NC(=O)CC=C[C@@H](C)COC(=O)[C@H](C)NC(=O)CC=C[C@H]1C | -0.665 (inactive) | 0.909 | -0.131 | -0.042 (inactive) |
| CCOC(=O)NN=C1C[C@@H](O)[C@@H](O)[C@@H]2[C@@H]3C(=O)N(c4ccc(F)cc4F)C(=O)[C@@H]3CC[C@@H]12 | 0.015 (inactive) | -0.0246 | -0.404 | -1.23 (inactive) |
| CCOC(=O)[C@H](CC(C)C)NC(=O)CCC1CC(OC(=O)NCc2cccc3ccccc23)CC2(CCCC(COC(=O)NCCC(C)C)O2)O1 (stereo partly specified) | -0.299 (inactive) | 0.434 | -0.267 | -6.1 (inactive) |
| O=C(NN=C1C[C@@H](O)[C@@H](O)[C@@H]2[C@@H]3C(=O)N(C[C@@H]4CCCO4)C(=O)[C@@H]3CC[C@@H]12)OCc1ccccc1 | 1.77 (inactive) | 0.126 | 0.263 | 0.756 (inactive) |
| C#CCCCON=C1C[C@@H](O)[C@@H](O)[C@@H]2[C@@H]3C(=O)N(C(C)(C)C)C(=O)[C@@H]3CC[C@@H]12 | -0.0287 (inactive) | 0.109 | -0.315 | -3.44 (inactive) |
| CC(=O)O[C@H]1C2=CO[C@H](C)[C@H]3[C@H]4C5=C([C@H](O)[C@H]6O[C@H]6C5=O)[C@H](OC4C)[C@@]23C(=O)[C@@H]2O[C@@H]21 (stereo partly specified) | 0.533 (inactive) | -0.406 | -1.24 | -1.02 (inactive) |
| COC(=O)[C@H]1O[C@@H](c2c(OC)c(OC)c(C)c(OC)c2OC)[C@H](C)[C@@H](O)[C@H]1C | 0.498 (inactive) | 0.486 | 0.0136 | 0.6 (inactive) |
| CO[C@H]1COC(=O)CC=C[C@H](C)[C@@H](OC)COC(=O)[C@@H](C)COC(=O)CC=C[C@@H]1C | -0.0653 (inactive) | -0.396 | -0.276 | -1.42 (inactive) |
| Cc1ccc(S(=O)(=O)N[C@H]2COC(=O)CC=C[C@H](C)[C@@H](NS(=O)(=O)c3ccc(C)cc3)COC(=O)CC=C[C@@H]2C)cc1 | 0.127 (inactive) | -0.019 | -0.304 | -0.449 (inactive) |
| COc1ccc(O[C@@H]2[C@H](O)CO[C@@H]2C=Cc2ccccc2)cc1 | 0.196 (inactive) | 0.592 | -0.971 | -0.162 (inactive) |
| CCOC(=O)[C@H](CC(C)C)NC(=O)CCC1CC(OC(=O)NCCc2ccc(F)cc2)CC2(CCCC(COC(=O)NCCc3ccc(Cl)cc3)O2)O1 (stereo partly specified) | 1.08 (inactive) | 0.571 | -1.9 | -6.52 (inactive) |
| O=C1[C@H]2[C@H]3[C@H](O)[C@H](O)CC(=NOCc4ccccc4)[C@H]3CC[C@H]2C(=O)N1Cc1ccc2c(c1)OCO2 | -0.4 (inactive) | -0.267 | -0.437 | -3.74 (inactive) |
| CCOC(=O)[C@H](CC(C)C)NC(=O)CCC1CC(OC(=O)NCCc2ccc(F)cc2)CC2(CCCC(COC(=O)NCCc3ccccc3OC)O2)O1 (stereo partly specified) | 0.742 (inactive) | 0.578 | -1.89 | -2.36 (inactive) |
